Experimental data published in PubChem BioAssay (NCI).
Compounds without any hit were thinned out: in the full panel of roughly 79,000, 15% have a hit. Calls of active or inactive are those of the source. Cut-off read from the data, not from the text of the source: active = growth inhibition above about 70%; inactive = the rest.

Experiments:
[1] = NCI Yeast Anticancer Drug Screen. Data for the rad50 strain (AID 155);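 note: 0% = growth of vehicle-only cultures of the same strain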; details: S. cerevisiae rad50 strain growth inhibition, hits give high values
In short: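 Vehicle-treated cultures provide the reference for the growth inhibition reported for compound-exposed, repair-deficient yeast.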

[2] = NCI Yeast Anticancer Drug Screen. Data for the mec2-1 strain (AID 157); details: S. cerevisiae mec2-1 strain, hits give high values
In short: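 Yeast mec2-1 mutant treated with compound. Readout: growth inhibition vs vehicle controls.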

[3] = NCI Yeast Anticancer Drug Screen. Data for the sgs1 mgt1 strain (AID 161);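 note: 0% = growth of cultures given vehicle only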; details: S. cerevisiae sgs1 mgt1 strain, hits give high values
In short: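 Test agents were incubated with a DNA-repair-mutant yeast strain. Growth was then read and compared against vehicle-treated controls.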

[4] = NCI Yeast Anticancer Drug Screen. Data for the cln2 rad14 strain (AID 165);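 note: 0% = growth equal to vehicle treated cultures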; details: S. cerevisiae cln2 rad14 strain, hits give high values
In short: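 cln2 rad14 yeast strain; compound exposure; growth inhibition read vs vehicle controls.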

[5] = NCI Yeast Anticancer Drug Screen. Data for the bub3 strain (AID 167); details: S. cerevisiae bub3 mutant strain, hits give high values
In short: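 Mutant yeast screening strain plus compound; vehicle-treated cultures serve as the 0% inhibition reference.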

[6] = NCI Yeast Anticancer Drug Screen. Data for the mlh1 rad18 strain (AID 175); details: S. cerevisiae mlh1 rad18 strain growth inhibition, hits give high values
In short: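 Yeast w/ defined DNA-repair lesions; compound exposure; growth vs vehicle controls → % inhibition.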

[7] = at 5.0 µM (retest, dose inferred, filed as 0.5)
[8] = at 50.0 µM (retest, dose inferred, filed as 5.0)

Measured: growth inhibition

COc1cccc(N2CCN(CC(O)COc3cc4c(c5c3CCCC5)CCCC4)CC2)c1 (stereo not given)
inactive: [1]; [7] 17% | [1]; at 50.0 µM 64.2% | [2]; [7] 20% | [2]; at 50.0 µM 48.6% | [3]; [7] 34% | [3]; at 50.0 µM 62.5% | [4]; [7] 13% | [4]; at 50.0 µM 58.8% | [5]; [7] 12% | [6]; [7] 12% | [6]; at 50.0 µM 54%
active: [1]; [8] 95% | [2]; [8] 98% | [3]; [8] 95% | [4]; [8] 94% | [5]; [8] 95% | [5]; at 50.0 µM 95% | [6]; [8] 94%

CC(C)CCN(CCC(C)C)C(=S)Nc1ccccc1
active: [1]; [8] 87% | [1]; at 50.0 µM 92.7% | [2]; [8] 93% | [2]; at 50.0 µM 89.2% | [3]; [8] 89% | [3]; at 50.0 µM 86.8% | [4]; [8] 89% | [4]; at 50.0 µM 90.8% | [5]; [8] 94% | [5]; at 50.0 µM 92% | [6]; [8] 94% | [6]; at 50.0 µM 92.5%
inactive: [1]; [7] -13% | [2]; [7] 6% | [3]; [7] -20% | [4]; [7] -22% | [5]; [7] -7% | [6]; [7] -7%

O=C(/C=C/c1ccc([N+](=O)[O-])o1)N1CCN(Cc2ccccc2)CC1
active: [1]; [8] 78% | [1]; at 50.0 µM 75.1% | [2]; [8] 75% | [3]; [8] 92% | [3]; at 50.0 µM 74% | [5]; [8] 75% | [6]; [8] 91%
inactive: [1]; [7] 38% | [2]; [7] 33% | [2]; at 50.0 µM 60% | [3]; [7] 55% | [4]; [7] 35% | [4]; [8] 60% | [4]; at 50.0 µM 38.8% | [5]; [7] 43% | [5]; at 50.0 µM 62% | [6]; [7] 52% | [6]; at 50.0 µM 58.6%

O=C(O)c1ccc([N+](=O)[O-])o1
active: [3]; at 50.0 µM 70.8% | [6]; at 50.0 µM 71.5%
inactive: [1]; [7] 6% | [1]; [8] 32% | [1]; at 50.0 µM 61% | [2]; [7] 1% | [2]; [8] 16% | [2]; at 50.0 µM 25.1% | [3]; [7] 4% | [3]; [8] 27% | [4]; [7] 3% | [4]; [8] 11% | [4]; at 50.0 µM 17.6% | [5]; [7] -3% | [5]; [8] 10% | [5]; at 50.0 µM 38.3% | [6]; [7] 6% | [6]; [8] 41%

O=C1C=CC(=O)N1c1ccc(-c2nc3ccccc3o2)cc1
inactive: [1]; [7] 66%
active: [1]; [8] 92% | [1]; at 50.0 µM 86.2% | [2]; [7] 70% | [2]; [8] 91% | [2]; at 50.0 µM 88.9% | [3]; [7] 100% | [3]; [8] 96% | [3]; at 50.0 µM 91.5% | [4]; [7] 81% | [4]; [8] 96% | [4]; at 50.0 µM 88% | [5]; [7] 100% | [5]; [8] 87% | [5]; at 50.0 µM 88.5% | [6]; [7] 82% | [6]; [8] 90% | [6]; at 50.0 µM 90%

COC(=O)CSc1nc2[nH]c(SC)c(C(N)=O)c2c(=O)n1-c1ccccc1
inactive: [1]; [7] -2% | [1]; [8] -4% | [1]; at 50.0 µM 2.35% | [2]; [7] -2% | [2]; [8] -22% | [2]; at 50.0 µM 29.4% | [3]; [7] 3% | [3]; [8] -7% | [3]; at 50.0 µM 7.25% | [4]; [7] -5% | [4]; [8] 3% | [4]; at 50.0 µM 46.2% | [5]; [7] 18% | [5]; [8] 21% | [5]; at 50.0 µM 7.8% | [6]; [7] -14% | [6]; [8] -19% | [6]; at 50.0 µM 9.8%

CC1(C)S[C@@H]2[C@H](N3C(=O)c4ccccc4C3=O)CN2[C@H]1NC(=O)N[C@@H]1N2C[C@@H](N3C(=O)c4ccccc4C3=O)[C@H]2SC1(C)C
inactive: [1]; [7] 0% | [1]; [8] 18% | [1]; at 50.0 µM 39.6% | [2]; [7] -4% | [2]; [8] 43% | [2]; at 50.0 µM 63.8% | [3]; [7] -2% | [3]; [8] 20% | [3]; at 50.0 µM 43% | [4]; [7] -6% | [4]; [8] 44% | [4]; at 50.0 µM 23.2% | [5]; [7] 4% | [6]; [7] -2% | [6]; [8] 36%
active: [5]; [8] 93% | [5]; at 50.0 µM 92.8% | [6]; at 50.0 µM 70.8%

O=C(C[n+]1ccc2ccccc2c1)c1ccc2ccc3ccccc3c2c1
inactive: [1]; [7] 5% | [2]; [7] 0% | [3]; [7] -3% | [4]; [7] 1% | [5]; [7] -11% | [6]; [7] -4%
active: [1]; [8] 92% | [1]; at 50.0 µM 97.7% | [2]; [8] 73% | [2]; at 50.0 µM 85.8% | [3]; [8] 89% | [3]; at 50.0 µM 96% | [4]; [8] 72% | [4]; at 50.0 µM 98.2% | [5]; [8] 92% | [5]; at 50.0 µM 93% | [6]; [8] 99% | [6]; at 50.0 µM 98.7%

O=[N+]([O-])c1cc(Cl)cc2c1nc(NCCO)c1ccccc12
inactive: [2]; [7] 26% | [2]; [8] 67% | [2]; at 50.0 µM 45.2% | [3]; [7] 63% | [4]; [7] 46% | [4]; at 50.0 µM 65% | [5]; [7] 20%
active: [1]; [7] 76% | [1]; [8] 90% | [1]; at 50.0 µM 75.1% | [3]; [8] 93% | [3]; at 50.0 µM 79.7% | [4]; [8] 79% | [5]; [8] 85% | [5]; at 50.0 µM 79.9% | [6]; [7] 86% | [6]; [8] 93% | [6]; at 50.0 µM 89.5%

O=C1C2C3C=CC(C3)C2C(=O)C2C3C=CC(C3)C12 (stereo not given)
inactive: [2]; [7] 58% | [3]; [7] 65% | [4]; [7] 23% | [5]; [7] 53% | [6]; [7] 60%
active: [1]; [7] 70% | [1]; [8] 96% | [1]; at 50.0 µM 98.6% | [2]; [8] 98% | [2]; at 50.0 µM 99.3% | [3]; [8] 99% | [3]; at 50.0 µM 99% | [4]; [8] 95% | [4]; at 50.0 µM 88% | [5]; [8] 96% | [5]; at 50.0 µM 98.9% | [6]; [8] 98% | [6]; at 50.0 µM 99.2%
